These results are taken from PubChem BioAssay AID1362 (SRMLSC, 2008).

This experiment can be described thus: growth inhibition of WT strain, primary screen, mitochondrial fusion inhibitor project, WT and mutant strains, chemical genetic (AID 1362). To be noted: mitochondrial fusion phenotypic screen, at 10 µM.
Where [1] appears, read: WT strain, growth inhibition, stronger effect = higher value.

Screen size: about 190,000 compounds; about 4,000 (2.1%) were called active. This is one part of a sample in which actives are shown more often than they occur. Rule as the data show it: active = inhibition above about 58%; inactive = the rest, inconclusive results apart; tested in S. cerevisiae.

The term inhibition denotes the change of the read-out against control, counted positive when it falls. As to `Cc1cccc(C)c1OCC(O)CN1CCCCC1` (stereo not drawn), the inhibition under setting [1] was -0.96% (inactive) and the inhibition (mutant strain inhibition) stood at 0.39%.
As to `CCNC(=S)Nc1cccc(Cl)c1C`, the inhibition is 12.8% (inactive) under setting [1] and 23.6% (mutant strain inhibition).
Regarding `Cc1ccc(C2CCN(C(=S)Nc3cccc(Cl)c3)C2)cc1` (stereo not drawn), the inhibition is 74.3% (active) under setting [1] and 55% (mutant strain inhibition).
For `COc1ccccc1C(=O)N1CC2(C)CC1CC(C)(C)C2` (stereo not drawn), the inhibition by setting is: under setting [1], 18.6% (inactive); (mutant strain inhibition) 10.1%.
The corresponding values for `Cc1ccc2nsnc2c1S(=O)(=O)N1CCCC1C(=O)O` (stereo not drawn) are 2.57% (inactive) and -0.55%.
On the same counts, the results for `O=C(NCc1ccccc1)C1CCCN(c2nc3ccsc3c(=O)s2)C1` (stereo not drawn) are -14.1% (inactive) and 0.23%.
Consider `Cc1ccc(S(=O)(=O)N(C)C)cc1NC(=O)COC(=O)C1COc2ccccc2O1` (stereo not drawn), for which the inhibition is -0.23% (inactive) under setting [1] and -14.6% (mutant strain inhibition).
As for `Cc1cc(C)nc(NS(=O)(=O)c2ccc(N/C=C\C(=O)c3cccs3)cc2)n1`, the inhibition reads like this: under setting [1], -2.27% (inactive); (mutant strain inhibition) 7.04%.
In the case of `O=C(Nc1ccc(Cl)cn1)Nc1cccs1`, the inhibition was 8.8% (inactive) under setting [1] and 18.2% (mutant strain inhibition).
In the case of `CN(C)CC(O)COc1ccc(C(C)(C)c2ccc(OCC(O)CN(C)C)cc2)cc1` (stereo not drawn), the inhibition under setting [1] was -19.2% (inactive) and the inhibition (mutant strain inhibition) was found to be -3.67%.
Regarding `Cc1cccc(C(=O)NCC(=O)OCC(=O)N2CC3(C)CC2CC(C)(C)C3)c1` (stereo not drawn), the inhibition runs as follows: under setting [1], -4.43% (inactive); (mutant strain inhibition) 5.06%.
For the compound `C/C(=N\NC(=S)NC1CCCCC1)c1ccc(C)o1`, the inhibition reads like this: under setting [1], 76.5% (active); (mutant strain inhibition) 64.5%.
As for `CCCSc1nc(NCc2ccco2)c2c3c(sc2n1)COC(C)(CC)C3` (stereo not drawn), the inhibition is, setting by setting: under setting [1], 58.6% (active); (mutant strain inhibition) 41.2%.
For the compound `CC1CC2=C(CC1/C=N/NC(N)=S)C(C)(C)CCC2` (stereo not drawn), the inhibition by setting is: under setting [1], 67.3% (active); (mutant strain inhibition) 64.1%.
`COc1ccc(N2CCN(CCNC(=O)CCN3C(=O)COc4ccccc43)CC2)cc1`: the inhibition is, setting by setting: under setting [1], -0.99% (inactive); (mutant strain inhibition) 42.7%.
As for `COC(=O)CNC(=O)c1ccc(OC2CCN(C(=O)C3CC3)CC2)cc1`, the inhibition is, setting by setting: under setting [1], 1.17% (inactive); (mutant strain inhibition) 10.2%.
On the same counts, the results for `CC(=O)NC(Cc1ccc(F)c(F)c1)C(=O)NC1CCN(c2nnnn2-c2ccccc2)CC1` (stereo not drawn) are -2.05% (inactive) and 7.21%.
Turning to `CC(C)(C)NC(=O)NC(=O)COC(=O)Cc1c(F)cccc1Cl`, the inhibition by setting is: under setting [1], -15.4% (inactive); (mutant strain inhibition) 1.6%.
For the compound `CCC(C)(C)NC(=O)CN(C(=O)C(=O)Nc1ccc2c(c1)OCCO2)C(C)(C)CC`, the inhibition was -7.46% (inactive) under setting [1] and 6.56% (mutant strain inhibition).
Take `CSCc1cc(N2CCOCC2)nc(SCc2ccc(Cl)cc2Cl)n1`: the inhibition runs as follows: under setting [1], 79.1% (active); (mutant strain inhibition) 52.8%.
For `c1ccc2c(CSCc3nc4ccccc4[nH]3)cccc2c1`, the inhibition under setting [1] is 74.6% (active) and the inhibition (mutant strain inhibition) turned out to be 69.3%.
Turning to `OCCC1CN(Cc2ccc3nsnc3c2)CCN1C1CCCC1` (stereo not drawn), the inhibition runs as follows: under setting [1], 2.03% (inactive); (mutant strain inhibition) 2.69%.
As to `Cc1cc(C)n2nc(SCC(N)=O)nc2n1`, the inhibition reads like this: under setting [1], 1.11% (inactive); (mutant strain inhibition) -5.58%.
Regarding `COc1ccc(-c2nn(-c3ccccc3)cc2C(=O)Nc2nccs2)cc1OC`, the inhibition by setting is: under setting [1], 26.6% (inactive); (mutant strain inhibition) -2.08%.
As for `COc1cccc(CNc2nc3nc4c(c(=O)n3[nH]2)CCC4)c1`, the inhibition by setting is: under setting [1], -0.87% (inactive); (mutant strain inhibition) -10.6%.
The corresponding values for `CC(C)(C)c1csc(NC2=NS(=O)(=O)c3ccccc32)n1` are -0.65% (inactive) and -32.5%.
With `O=C(O)c1ccc(N/N=C/c2cn(-c3ccccc3)nc2-c2cccs2)cc1`, the inhibition was 25% (inactive) under setting [1] and 5.64% (mutant strain inhibition).
In the case of `N#C/C(=C(\O)C(F)(F)F)c1nnc2n1CCCCC2`, the inhibition is, setting by setting: under setting [1], 22% (inactive); (mutant strain inhibition) 13.5%.
Consider `COc1ccc2c(c1)CCc1c(C(=O)N3CCc4ccccc4C3)noc1-2`, for which the inhibition under setting [1] is 73.9% (active) and the inhibition (mutant strain inhibition) is 68%.
With `CCOC(=O)c1cc(-c2ccc(F)cc2)n(CC(=O)NCc2ccccn2)c1C`, the inhibition reads like this: under setting [1], -1.19% (inactive); (mutant strain inhibition) 1.72%.
On the same counts, the results for `CC(C)(C)NC(=O)C(=O)NN=C1CCCCCCC1` are -0.12% (inactive) and 9.74%.
For `COCCNC(=S)N(Cc1cccnc1)Cc1ccc(OC)c(OC)c1`, the inhibition is, setting by setting: under setting [1], 0.04% (inactive); (mutant strain inhibition) 0%.
The corresponding values for `CC(C)Oc1ccc(CCc2nnc(SCC(=O)O)n2-c2ccccc2)cc1` are -10.3% (inactive) and 10.7%.
For `Cc1cc(=O)[nH]c(SCC(N)=O)c1C#N`, the inhibition under setting [1] is 59.8% (active) and the inhibition (mutant strain inhibition) was -65.4%.
As for `COc1ccc(Cn2c(=O)cc(C)[nH]c2=S)cc1`, the inhibition was -15.8% (inactive) under setting [1] and -20.1% (mutant strain inhibition).
`COc1ccc(CCN=C2SCC(=O)N2Cc2ccccc2)cc1OC`: the inhibition is -7.75% (inactive) under setting [1] and -8.9% (mutant strain inhibition).
As to `COc1ccccc1C(c1nnnn1CC1CCCO1)N1CCN(c2ccccc2)CC1` (stereo not drawn), the inhibition runs as follows: under setting [1], 24.2% (inactive); (mutant strain inhibition) -7.45%.
The corresponding values for `OC(CN=c1sc2ccccc2n1CC(O)COc1ccccc1)COc1ccccc1` (stereo not drawn) are 74.3% (active) and 39.9%.
The corresponding values for `COCc1nnc(NC(=O)CS(=O)(=O)Cc2ccccc2)s1` are -3.35% (inactive) and -9.06%.
Consider `O=C(/C=C/c1ccccc1)N/C(=C/c1ccccc1)C(=O)Nc1ccccc1O`, for which the inhibition runs as follows: under setting [1], -8.09% (inactive); (mutant strain inhibition) -0.03%.
As to `C/C(=N/Nc1ccc(Cl)cc1)c1cnnc(-c2ccccc2)n1`, the inhibition by setting is: under setting [1], 9.51% (inactive); (mutant strain inhibition) 20.8%.
Turning to `S=C(NN=C1CCN(Cc2ccccc2)CC1)NC1CCCCC1`, the inhibition under setting [1] is 38.9% (inactive) and the inhibition (mutant strain inhibition) was 25%.
`Cc1cc(C)nc(Nc2cc([N+](=O)[O-])ccc2C)n1`: the inhibition runs as follows: under setting [1], -4.85% (inactive); (mutant strain inhibition) 9.39%.
Regarding `Cc1ccc(Nc2c(F)c(F)c(F)c(F)c2C(=O)O)c(C)c1`, the inhibition is, setting by setting: under setting [1], -0.48% (inactive); (mutant strain inhibition) -18%.
